# Data from PubChem BioAssay AID1030 (National Center for Advancing Translational Sciences (NCATS), 2008).
# Out of some 220,000 compounds screened, about 16,000 (7.3%) were called active. Roughly 25% stayed inconclusive and do not appear here. This is one part of a sample in which actives are shown more often than they occur. A number with no mark means an inactive call. Calls come from the whole dose curve; as a rule, active = well fitted inhibition curve with a large enough effect (not every such curve was filed as active); inconclusive = small, poorly fitted or top-dose-only effect, or another doubt; inactive = no such curve, though single readings can be large or run the other way.
# Biological target: Aldehyde dehydrogenase 1A1 (Homo sapiens) (UniProt P00352)
# Assay: qHTS Assay for Inhibitors of Aldehyde Dehydrogenase 1 (ALDH1A1);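 for activity, negative = inhibition: plate controls were no enzyme wells and a reference inhibitor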
# Details: Purified ALDH1A1, NADH fluorescence, propionaldehyde substrate; series mostly up to 75.3 µM; activity, negative = inhibition: at the top concentration
# Potency is the fitted concentration of half-maximal effect.
# Sequence of Aldehyde dehydrogenase 1A1 (Homo sapiens) (P00352 whole entry, looked up): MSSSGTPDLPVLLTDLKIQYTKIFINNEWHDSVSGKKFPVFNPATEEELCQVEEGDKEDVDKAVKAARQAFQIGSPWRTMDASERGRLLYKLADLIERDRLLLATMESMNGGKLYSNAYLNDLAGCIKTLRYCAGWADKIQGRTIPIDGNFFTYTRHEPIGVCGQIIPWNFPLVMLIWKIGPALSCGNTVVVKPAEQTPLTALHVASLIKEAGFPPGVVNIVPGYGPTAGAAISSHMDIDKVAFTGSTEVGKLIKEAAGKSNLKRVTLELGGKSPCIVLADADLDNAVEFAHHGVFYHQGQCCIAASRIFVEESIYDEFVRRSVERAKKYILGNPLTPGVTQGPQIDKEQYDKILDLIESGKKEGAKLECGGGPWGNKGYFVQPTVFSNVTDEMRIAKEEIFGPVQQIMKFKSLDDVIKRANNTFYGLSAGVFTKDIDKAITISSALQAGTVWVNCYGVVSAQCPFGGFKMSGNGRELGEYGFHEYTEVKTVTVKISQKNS
SMILES,"activity, negative = inhibition",Potency
CCCCSc1nc2ccccc2[nH]1,-4.29%,–
CC(C)(C)n1nnnc1C(c1ccc(F)cc1)N1CCN(Cc2ccc3c(c2)OCO3)CC1 (stereo not drawn),-1.16%,–
COc1ccc(S(=O)(=O)N/N=C\c2ccc(OC)c(COc3ccc(C)cc3[N+](=O)[O-])c2)cc1,–,14.1 µM (active)
Cc1cccc(NC(=O)CSc2nc3c(c(=O)[nH]2)CCCC3)c1C,-4.24%,–
O=C1CC(N2CCN(c3ccc(F)cc3)CC2)C(=O)N1c1ccccc1 (stereo not drawn),-3.2%,–
c1ccc(CSc2nnc(-c3ccco3)c(-c3ccco3)n2)cc1,–,2.82 µM (active)
CC1(C)CC(=O)CC2(C1)NCC(c1ccccc1Cl)c1c2[nH]c2ccccc12 (stereo not drawn),-4.55%,–
CC(C)[C@H](NC(=O)c1ccc(F)cc1)C(=O)OCC(=O)NC(=O)c1cccn1C,-0.435%,–
Cc1nnsc1C(=O)NCc1c(F)cccc1Cl,9.4%,–
Cc1nn(CC(=O)N/N=C/c2ccc(F)cc2)c(C)c1[N+](=O)[O-],8.02%,–
O=C(O)CCSc1nnc(-c2ccccc2)n1-c1ccccc1,13.6%,–
N/C(=N\S(=O)(=O)c1ccc(Cl)cc1)N1CCOCC1,-1.23%,–
COc1ccc(N2C(=O)C(Cc3ccccc3)NC2=S)cc1 (stereo not drawn),14.4%,–
O=C(CNC(=O)C(c1ccccc1)c1ccccc1)N/N=C\c1ccc2c(c1)OCO2,4.74%,–
COc1ccc(-c2nn3c(-c4ccccc4)nnc3s2)cc1OC,–,25.1 µM (active)
CCc1cccc2c(=O)c(C(=O)NCCCOC)c[nH]c12,–,2 µM (active)
COc1cccc(OCCCN2CCCCCC2)c1,–,14.1 µM (active)
CC(=O)N1CCN(S(=O)(=O)c2cccc(C(=O)NC3CCC(C)CC3)c2)CC1 (stereo not drawn),-8.41%,–
O=C(CSc1nnc(-c2ccco2)n1Cc1ccccc1)NC(=O)NCc1ccco1,–,15.8 µM (active)
Cn1c(=O)[nH]c(=O)c2c1nc(NCCCn1ccnc1)n2Cc1cccc(Br)c1,5.93%,–
CS(=O)(=O)N(CC(=O)NCc1ccco1)c1ccc2c(c1)OCO2,-0.792%,–
Cc1ccccc1CN(c1ccc(C(=O)NCC2CCCO2)cc1)S(C)(=O)=O (stereo not drawn),10.6%,–
CCOC(=O)c1ccc(COC(=O)c2cc(=O)[nH]c3ccccc23)o1,-5.02%,–
Cc1ccc(Nc2c3c(nc4ccccc24)CCC3)cc1,0.124%,–

SMILES,"activity, negative = inhibition",Potency
CCOC(=O)CNC(=O)N1c2ccccc2Sc2ccccc21,8.51%,–
CC(C)(O)C#Cc1ncc(C(F)(F)F)cc1Cl,8.76%,–
COc1ccc(-c2nc(CN3CCN(c4ncccn4)CC3)c(C)o2)cc1C,7.29%,–
O=C(CN1CCN(C(=O)c2ccco2)CC1)Nc1ccc(Cl)c(C(F)(F)F)c1,–,17.8 µM (active)
Cn1c(N)c(C(=O)COC(=O)c2cnc(Cl)c(Cl)c2)c(=O)n(C)c1=O,–,8.91 µM (active)
CCCc1cc(-c2n[nH]c(=S)n2CC)c2ccccc2n1,-0.903%,–
CN(C)c1ccc(C=C2C(=O)OC3(CCCC3)OC2=O)cc1,–,0.251 µM (active)
O=C(O)CCN(Cc1ccccc1)S(=O)(=O)c1c(Cl)cccc1Cl,-4.7%,–
C[C@@H](O)c1nc2ccccc2n1N,2.1%,–
CC(=O)NC1=NN(C(C)=O)C(C)(CCS(=O)(=O)c2ccc(Cl)c(Cl)c2)S1 (stereo not drawn),-5.25%,–
O=C(CCCOc1ccc(Cl)cc1Cl)NNC(=O)C1CCC1,1.22%,–
S=C(Nc1cccc(Cl)c1)Nc1ccc2cn[nH]c2c1,–,28.2 µM (active)
COc1ccc(C)cc1NC(=O)Nc1ccccc1SC,-5.22%,–
C/C=C(/C)C(=O)OC1Cc2c(ccc3ccc(=O)oc23)OC1(C)C (stereo not drawn),0.157%,–
Cc1ccc(-n2nc3cc(Cl)c(NC(=O)c4ccco4)cc3n2)cc1,7.28%,–
Cc1nnc(SCC(=O)N2c3ccccc3C(C)(c3ccc(Cl)cc3)CC2(C)C)s1 (stereo not drawn),3.67%,–
CC(=O)Cn1ncc(N2CCOCC2)c(Br)c1=O,3.21%,–
CN(c1ccccc1)S(=O)(=O)c1ccc(Cl)c(C(=O)OCC(=O)N2CCOCC2)c1,8.36%,–
CCCNCc1cc(OCC)c(OCC(=O)Nc2ccccc2)cc1Br,0.675%,–
CCOC(=O)c1c(C)nn(-c2ncccc2NC(=O)CCC(=O)O)c1C,5.83%,–
CNC(=O)c1c(NC(NC(=O)c2ccco2)C(=O)c2ccc(Cl)cc2)sc2c1CCCC2 (stereo not drawn),–,14.1 µM (active)
CN(CCc1cn[nH]c1)C(=O)CC1C(=O)NCCN1Cc1cccc(Oc2ccccc2)c1 (stereo not drawn),-9.91%,–
CCOc1cc(/C=C(/C#N)c2ccc(Cl)cc2)cc(Cl)c1OCC(=O)O,-0.694%,–
N#CCCN1CCN(S(=O)(=O)c2ccc(S(=O)(=O)N3CCCC3)cc2)CC1,-6.46%,–

SMILES,"activity, negative = inhibition",Potency
CN(C)c1ccc(/C=C2\NC(=S)N(Cc3ccccc3)C2=O)cc1,–,11.2 µM (active)
COc1ccc(N2CCN(C(=O)CSc3nc4cc(OC)c(OC)cc4cc3C#N)CC2)cc1,–,14.1 µM (active)
Cc1ccccc1-n1nnnc1SCCCC(=O)c1ccc(F)cc1,–,0.0794 µM (active)
Cc1c(N=Nc2ccc(N(C)C)cc2)c(=O)n(-c2ccccc2)n1C,-13.2%,–
Nc1c(NCCc2ccccc2)c2ccccc2oc1=O,-7.28%,–
COc1ccc(/C=N/NC(=O)c2ccncc2)cc1CN1CCCc2ccccc21,-1.8%,–
CC1(C)O[C@@H]2C[C@@H]3[C@H]4C[C@@H](F)C5=CC(=O)C=C[C@]5(C)[C@@]4(F)[C@@H](O)C[C@]3(C)[C@]2(C(=O)CO)O1,12.1%,–
C=CCNC(=S)NNC(=O)c1cc(Cl)ccc1OC,8.59%,–
O=C(Cn1c(N2CCN(C/C=C/c3ccccc3)CC2)nc2ccccc21)c1ccccc1,3.06%,–
C=CCn1c2ccccc2c2nnc(SC(CC)C(=O)Nc3nc(C)c(C(=O)OCC)s3)nc21 (stereo not drawn),-8.14%,–
CCOC(=O)C1CCN(C(=O)Nc2ccc(Cl)cc2)CC1,8.47%,–
Fc1cccc(Cc2noc(CN3CCN(c4cnccn4)CC3)n2)c1,-4.08%,–
O=C(CSc1ccc2nnc(-c3ccccc3)n2n1)N1CCCc2ccccc21,-10.2%,–
CC(C)(C)c1nnc(N/N=C/c2ccc(O)cc2)n(N)c1=O,-9.92%,–
Oc1ccc(-c2nncn2-c2ccccc2)cc1,-7.56%,–
COCCN(CCOC)S(=O)(=O)c1ccc(/C(O)=C(\C#N)c2nc3ccccc3[nH]2)cc1,2.62%,–
CCOC(=O)CSc1nc2c(sc(=S)n2CCc2ccccc2)c(=O)n1Cc1ccco1,–,31.6 µM (active)
CCOC(=O)CN1C(=O)C(=O)c2cc(C)ccc21,–,0.178 µM (active)
Cc1ccn(CC(=O)N2N=C(C(F)F)CC2(O)C(F)F)n1 (stereo not drawn),8.82%,–
Cc1ccc(CC2CC(=O)N(c3ccc4c(c3)OCCO4)C2=O)cc1 (stereo not drawn),-14.9%,–
COc1ccc(NC(=O)CSc2ncnc3[nH]ncc23)cc1,–,11.2 µM (active)
Cc1ccc(S(=O)(=O)N2CCC(C(=O)N[C@@H](C)C(=O)NCCc3ccccc3)CC2)cc1,-10.6%,–
CCOc1ccc(-c2ccc(SCC(=O)N3CCOCC3)nn2)cc1,1.06%,–
CCOC(=O)N1CCN(CCC(=O)Nc2cc(OC)ccc2OC)CC1,-8.02%,–

SMILES,"activity, negative = inhibition",Potency
CCOCCCNC(=S)N1CCC(NC(=O)C2CCCCC2)CC1,6.18%,–
O=C(NC1CCCCC1)C1CCCN(S(=O)(=O)c2ccc(Br)s2)C1 (stereo not drawn),2.8%,–
Cc1ccc(CNC(=O)CCNS(=O)(=O)c2ccc(Br)s2)cc1,-6.51%,–
CCc1ccccc1N1C(=O)C2C3CC(=O)C(c4ccccc43)C2C1=O (stereo not drawn),2.8%,–
C=CCN1C2CCCC1CC(NC(=S)Nc1cccc(OC)c1)C2 (stereo not drawn),-11.8%,–
CC(C)(C)OC(=O)N1CCC(NC(=O)c2[nH]cnc2C(=O)N[C@@H](Cc2ccccc2)C(=O)OCc2ccccc2)CC1,-3.65%,–
CCOC(=O)N1CCN(CC(=O)Nc2ccc(F)cc2)CC1,-2.18%,–
COc1ccc(C(=O)NC(Cc2ccc(OC(=O)c3ccc(OC)cc3)cc2)C(=O)O)cc1 (stereo not drawn),-7.25%,–
Cc1ccc(C(CC(=O)O)Nc2nc(N3CCCCC3)nc(N3CCCCC3)n2)cc1 (stereo not drawn),–,25.1 µM (active)
O=C(CCN1C(=O)c2ccccc2C1=O)NCCCn1ccnc1,-1.64%,–
COc1cc([C@H](Cc2ccccc2)NC(C)=O)oc(=O)c1,–,inactive
COc1ccc2nc(NC(=O)[C@@H]3CCCN3C(=O)c3cccs3)sc2c1,15.3%,–
O=C(CN1CCN(c2ccc(O)cc2)CC1)NC1CCCc2ccccc21 (stereo not drawn),–,11.2 µM (active)
CC(C)[C@@H]1NC(=O)[C@H](Cc2ccccc2)NC(=O)[C@@H](CC(=O)O)NC(=O)CNC(=O)[C@H](CCCNC(=N)N)NC1=O,7.85%,–
CCOc1ccc(/C=C(/NC(=O)c2ccccc2)C(=O)NCCC(=O)O)cc1,3.16%,–
CC1CCN(S(=O)(=O)c2ccc3ncn(CC(=O)N(C)C4CCCCC4)c(=O)c3c2)CC1,-1.32%,–
COc1ccc(N(CC(=O)Nc2ccc(C)cc2C)S(=O)(=O)c2ccccc2[N+](=O)[O-])c(OC)c1,4.62%,–
CCCCN(C(=O)COc1ccc(NC(C)=O)cc1)C1CCS(=O)(=O)C1 (stereo not drawn),1.35%,–
COc1ccc(NC(=O)/C(Cl)=C(/Cl)S(=O)Cc2ccc(C)cc2)cn1 (stereo not drawn),–,5.01 µM (active)
CCOC(=O)CSC1=C(C#N)C(c2sccc2C)CC(=O)N1 (stereo not drawn),17.5%,–
COc1cc(NC(=S)NNC(=O)CC(C)C)c(OC)cc1Cl,–,25.1 µM (active)
COc1ccc(C2CC(c3cccs3)=NN2C(=O)CSc2nncs2)cc1OC (stereo not drawn),-3.31%,–
N#CCCN1CCN(S(=O)(=O)c2ccc(S(=O)(=O)NC3CC3)cc2)CC1,6.11%,–
O=C(NCCc1ccccn1)c1cccnc1Oc1ccc(Cl)cc1,9.99%,–

SMILES,"activity, negative = inhibition",Potency
Cc1cccc(NC(=O)c2cccc(C(F)(F)F)c2)c1,4.83%,–
Cc1cc([N+](=O)[O-])c(N2CCC[C@@H]2C(=O)O)c([N+](=O)[O-])c1,3.99%,–
CCOc1ccc2sc(NS(=O)(=O)c3ccc(N)cc3)nc2c1,6.19%,–
Cc1ccc(-n2nc(C)c(/C=N/NC(=O)c3cccs3)c2Cl)cc1,2.29%,–
CN1CCN(S(=O)(=O)c2cccc(C(=O)N3CCc4ccccc43)c2)CC1,-2.83%,–
CC1Cc2ccccc2N1S(=O)(=O)c1c(N)n(C)c(=O)n(C)c1=O (stereo not drawn),6.39%,–
CCNC(=S)NNC(=O)c1ccc2ncccc2c1,-2.18%,–
O=C(c1cccc(F)c1)N1CCN(c2ccc([N+](=O)[O-])c3cccnc23)CC1,-6.77%,–
Cc1nnc(CN(C)Cc2cn[nH]c2-c2ccc(-c3ccccc3)cc2)o1,–,12.6 µM (active)
O=C(C1CCCO1)N1CCN(C(=S)NC2CC2)CC1 (stereo not drawn),-0.777%,–
O=C(N/N=C/c1ccc([N+](=O)[O-])cc1)C(=O)N1CCCC1,-13.2%,–
Cc1ccnc(SCC(N)=O)n1,4.55%,–
Cc1csc(/N=C/N(C)C)c1C#N,-6.21%,–
CCOc1ccc(N2CC(C(=O)NCCN3C(=O)S/C(=C\c4cccnc4)C3=O)CC2=O)cc1 (stereo not drawn),-7.75%,–
COc1ccc(S(=O)(=O)N2CCCCCC2)cc1C(=O)OCC(=O)Nc1cc(C)on1,31.2%,–
CCOC(=O)c1c(Cc2ccc(Cl)cc2)c[nH]c1C,-2.42%,–
CN(C)c1ccc(/C=N/NC(=O)c2ccc(Cn3cc(Br)cn3)o2)cc1,–,17.8 µM (active)
COc1ccc(NC(=O)CCNS(=O)(=O)c2ccc3c(c2)c(=O)n(C)c(=O)n3C)cc1OC,4.29%,–
Cc1ccc(S(=O)(=O)N(C)C)cc1NC(=O)c1ccccc1Br,-11.2%,–
O=C(c1cccc(F)c1)N1CCC2(CC1)CCN(c1ccccc1)CC2,-3.17%,–
CCOC(=O)c1ccc(NC(=O)CSc2ncccn2)cc1,-10.2%,–
Cc1ccccc1CN1C[C@@H]2C[C@@H](c3cn(C)nc3-c3ccccc3)N3CCC[C@@]23C1=O,–,1.58 µM (active)
